Laboratory results reported in PubChem BioAssay (EPA / NIEHS).
Records with an inconclusive call do not appear. Activity calls are given as the source filed them. How the source made its calls, unless noted: active means hit-call score of the fitted dose curve at least 0.9, where 1 is the maximum; inactive means score below 0.9.

Assays:
[1] = BSK_3C_Proliferation: Cell Proliferation Assessment in the BioMAP Diversity Plus: 3C Assay (AID 2283006); settings: primary human endothelial cells (HUVEC);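 on AC50: potency may reflect either rise or fall in cell number versus DMSO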
Method in brief: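 Cells (human umbilical vein endothelial, sub-confluent) receive test chemical; after 48 h they are fixed in 10% trichloroacetic acid, stained with 0.1% SRB and read at 560 nm. Activity is referenced to DMSO, fitting increases and decreases.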

[2] = target: Nuclear receptor subfamily 1 group I member 2 (Homo sapiens) (UniProt O75469); assay: ATG_PXR_TRANS: Attagene TRANS-FACTORIAL HepG2 Assay for human Pregnane X Receptor (PXR) (AID 2283008; active means hit-call score of the fitted dose curve at least 0.9, where 1 is the maximum)
Chain of Nuclear receptor subfamily 1 group I member 2 (Homo sapiens) (O75469 whole entry, looked up, the tested form may be a part): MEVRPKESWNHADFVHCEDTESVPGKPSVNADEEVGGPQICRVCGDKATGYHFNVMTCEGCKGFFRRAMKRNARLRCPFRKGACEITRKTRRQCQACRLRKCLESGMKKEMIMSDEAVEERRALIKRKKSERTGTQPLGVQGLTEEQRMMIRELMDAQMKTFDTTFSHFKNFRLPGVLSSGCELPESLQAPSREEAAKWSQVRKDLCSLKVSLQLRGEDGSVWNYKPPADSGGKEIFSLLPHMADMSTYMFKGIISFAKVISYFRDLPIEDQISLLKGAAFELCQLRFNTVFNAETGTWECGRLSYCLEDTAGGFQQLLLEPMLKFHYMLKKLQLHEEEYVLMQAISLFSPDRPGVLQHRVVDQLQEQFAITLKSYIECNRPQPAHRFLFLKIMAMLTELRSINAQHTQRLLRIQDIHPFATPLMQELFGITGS
Method in brief: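 Transient HepG2 transfectants carrying multiplexed reporter transcription units; PXR activity read through a Gal4 chimera. 24 h exposure. RT-PCR/CE fluorescence; upward curve fit referenced to DMSO.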

[3] = target: human RAR-related Orphan Receptor gamma (RORg), RORC (gene 6097) (UniProt P51449); assay: ATG_RORg_TRANS: Attagene TRANS-FACTORIAL HepG2 Assay for human RAR-related Orphan Receptor gamma (RORg) (AID 2283011; active means hit-call score of the fitted dose curve at least 0.9, where 1 is the maximum;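 on AC50: potency for induction of reporter transcripts above DMSO so activators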)
Chain of human RAR-related Orphan Receptor gamma (RORg), RORC (gene 6097) (P51449 whole entry, looked up, the tested form may be a part): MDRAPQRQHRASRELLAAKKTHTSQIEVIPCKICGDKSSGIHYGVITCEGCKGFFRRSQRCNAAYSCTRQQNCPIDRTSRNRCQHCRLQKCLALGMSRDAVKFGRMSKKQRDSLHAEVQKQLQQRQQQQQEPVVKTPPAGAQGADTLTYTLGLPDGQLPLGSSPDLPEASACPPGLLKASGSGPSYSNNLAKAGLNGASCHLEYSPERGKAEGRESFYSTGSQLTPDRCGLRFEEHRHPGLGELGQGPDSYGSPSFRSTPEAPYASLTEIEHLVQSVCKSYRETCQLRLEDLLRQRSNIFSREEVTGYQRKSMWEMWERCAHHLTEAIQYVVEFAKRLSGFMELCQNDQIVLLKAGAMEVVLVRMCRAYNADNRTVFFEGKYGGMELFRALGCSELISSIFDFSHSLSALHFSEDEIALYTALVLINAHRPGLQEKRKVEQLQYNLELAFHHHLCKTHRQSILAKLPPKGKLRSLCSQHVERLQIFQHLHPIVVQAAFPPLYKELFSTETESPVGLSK
Method in brief: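 HepG2 cells transiently transfected with GAL4-UAS reporter units and chimeric RORg-Gal4 construct; after 24 h chemical exposure, reporter mRNA measured by RT-PCR with fluorescent capillary electrophoresis, gain of signal fitted against DMSO.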

[4] = target: human Retinoid X Receptor beta (RXRb), RXRB (gene 6257) (UniProt P28702); assay: ATG_RXRb_TRANS: Attagene TRANS-FACTORIAL HepG2 Assay for human Retinoid X Receptor beta (RXRb) (AID 2283013; active means hit-call score of the fitted dose curve at least 0.9, where 1 is the maximum)
Chain of human Retinoid X Receptor beta (RXRb), RXRB (gene 6257) (P28702 whole entry, looked up, the tested form may be a part): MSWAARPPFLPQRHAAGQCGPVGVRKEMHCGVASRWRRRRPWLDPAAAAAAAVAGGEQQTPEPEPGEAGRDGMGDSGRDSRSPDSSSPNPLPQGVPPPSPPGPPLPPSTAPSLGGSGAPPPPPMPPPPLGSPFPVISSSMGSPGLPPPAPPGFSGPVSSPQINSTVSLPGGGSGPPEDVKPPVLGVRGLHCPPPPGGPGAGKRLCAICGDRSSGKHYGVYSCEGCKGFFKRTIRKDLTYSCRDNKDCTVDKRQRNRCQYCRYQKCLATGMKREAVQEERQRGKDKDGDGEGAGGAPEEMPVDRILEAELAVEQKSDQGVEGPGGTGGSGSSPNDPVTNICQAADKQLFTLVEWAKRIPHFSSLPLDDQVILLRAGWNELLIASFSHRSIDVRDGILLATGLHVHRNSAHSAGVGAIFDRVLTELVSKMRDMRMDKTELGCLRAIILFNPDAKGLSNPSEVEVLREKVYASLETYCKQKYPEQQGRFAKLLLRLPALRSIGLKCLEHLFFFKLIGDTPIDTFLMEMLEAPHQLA
Method in brief: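 Chimeric receptor-Gal4 activity was assessed in transiently transfected human HepG2 cells after 24 h exposure. Transcripts from GAL4-UAS reporters were quantified by fluorescent RT-PCR and capillary electrophoresis, with DMSO as negative control and baseline.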

[5] = read-out: E-selectin (Homo sapiens) (UniProt P16581); assay: BSK_3C_Eselectin: BioMAP Diversity Plus: 3C Assay for Eselectin Biomarker Activity (AID 2283015); settings: primary human endothelial cells (HUVEC); actives raise or lower the signal
Method in brief: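 Primary human umbilical vein endothelial cells (3C system), read 24 h after compound addition; E-selectin measured by ELISA. Bidirectional curve fitting against DMSO baseline; cytotoxicity by parallel SRB total-protein staining.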

[6] = read-out: Interleukin-1 alpha (IL1a), IL1A (gene 3552); assay: BSK_BE3C_IL1a: BioMAP Diversity Plus: BE3C Assay for Interleukin-1 alpha (IL1a) Biomarker Activity (AID 2283016); settings: primary human bronchial epithelial cells; actives raise or lower the signal
Method in brief: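 Signal from IL-1a ELISA, taken 24 h after chemical dosing of human bronchial epithelial cells, is compared with DMSO as baseline using bidirectional curve fitting.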

[7] = read-out: Monocyte Chemoattractant Protein-1 (MCP1), CCL2 (gene 6347); assay: BSK_3C_MCP1: BioMAP Diversity Plus: 3C Assay for Monocyte Chemoattractant Protein-1 (MCP1) Biomarker Activity (AID 2283017); settings: primary human endothelial cells (HUVEC); actives raise or lower the signal
Method in brief: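 Human umbilical vein endothelial cells (3C system) exposed to chemicals for 24 h; MCP-1 quantified by ELISA against the DMSO baseline with bidirectional fitting, and parallel SRB staining used to assess cytotoxicity.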

[8] = read-out: Monocyte Chemoattractant Protein-1 (MCP1), CCL2 (gene 6347); assay: BSK_4H_MCP1: BioMAP Diversity Plus: 4H Assay for Monocyte Chemoattractant Protein-1 (MCP1) Biomarker Activity (AID 2283018); settings: primary human endothelial cells (HUVEC); actives raise or lower the signal
Method in brief: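 Endothelial cells from umbilical vein were treated with test chemical, then after 24 h MCP-1 levels were quantified by ELISA; endpoint values came from bidirectional fitting with DMSO as baseline of activity.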

[9] = read-out: Human Leukocyte Antigen - DR isotype (HLADR), HLA-DRA (gene 3122); assay: BSK_3C_HLADR: BioMAP Diversity Plus: 3C Assay for Human Leukocyte Antigen - DR isotype (HLADR) Biomarker Activity (AID 2283019); settings: primary human endothelial cells (HUVEC); actives raise or lower the signal
Method in brief: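 HUVEC monoculture, HLA-DR measured by ELISA 24 h after chemical dosing. Fitted bidirectionally against DMSO baseline; parallel SRB staining assessed cytotoxicity, with 3C proliferation read by SRB at 48 h.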

[10] = read-out: Interleukin-8 (IL8), CXCL8 (gene 3576); assay: BSK_3C_IL8: BioMAP Diversity Plus: 3C Assay for Interleukin-8 (IL8) Biomarker Activity (AID 2283020); settings: primary human endothelial cells (HUVEC); actives raise or lower the signal
Method in brief: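 Endothelial primary cells of human umbilical vein origin are dosed with chemical; after 24 h the IL-8 biomarker is measured by ELISA, and concentration–response is fitted in both directions versus DMSO.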

[11] = read-out: Monokine induced gamma interferon (MIG), CXCL9 (gene 4283); assay: BSK_3C_MIG: BioMAP Diversity Plus: 3C Assay for Monokine induced gamma interferon (MIG) Biomarker Activity (AID 2283021); settings: primary human endothelial cells (HUVEC); actives raise or lower the signal
Method in brief: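 Endothelial primary cells (human umbilical vein) are dosed with test chemical in the 3C system. MIG levels are measured by ELISA at 24 h and fitted in both directions relative to DMSO.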

[12] = target: human Vitamin D Receptor (VDR), VDR (gene 7421) (UniProt P11473); assay: ATG_VDR_TRANS: Attagene TRANS-FACTORIAL HepG2 Assay for human Vitamin D Receptor (VDR) (AID 2283022; active means hit-call score of the fitted dose curve at least 0.9, where 1 is the maximum)
Chain of human Vitamin D Receptor (VDR), VDR (gene 7421) (P11473 whole entry, looked up, the tested form may be a part): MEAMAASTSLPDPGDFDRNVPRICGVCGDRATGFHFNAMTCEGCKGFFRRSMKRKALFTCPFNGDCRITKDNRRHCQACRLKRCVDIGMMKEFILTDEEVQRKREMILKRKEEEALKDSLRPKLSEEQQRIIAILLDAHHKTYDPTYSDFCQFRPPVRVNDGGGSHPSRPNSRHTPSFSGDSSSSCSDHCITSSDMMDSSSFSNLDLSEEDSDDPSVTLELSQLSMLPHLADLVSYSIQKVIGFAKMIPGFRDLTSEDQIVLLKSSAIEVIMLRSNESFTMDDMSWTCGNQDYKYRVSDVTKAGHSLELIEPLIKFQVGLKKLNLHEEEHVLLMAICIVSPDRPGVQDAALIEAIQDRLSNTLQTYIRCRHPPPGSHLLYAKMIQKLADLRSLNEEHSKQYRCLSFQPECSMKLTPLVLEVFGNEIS
Method in brief: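 HepG2 cells were transiently transfected with GAL4-UAS reporter units and a chimeric VDR-Gal4 construct, then dosed for 24 hours. Reporter mRNA was quantified by RT-PCR, fluorescent labeling, HpaI digestion and capillary electrophoresis; gain of signal analysed vs DMSO.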

[13] = BSK_3C_SRB: Viability Assessment in the BioMAP Diversity Plus: 3C Assay (AID 2283023); settings: primary human endothelial cells (HUVEC);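 further: fitted both ways against DMSO so a hit may be signal rise or drop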
Method in brief: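 Human umbilical vein endothelial cells in the 3C system, treated 24 h. Total protein measured by 0.1% sulforhodamine B staining after 10% TCA fixation, read at 560 nm; bidirectional fit versus DMSO.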

[14] = read-out: Matrix Metallopeptidase 1 (MMP1), MMP1 (gene 4312); assay: BSK_BE3C_MMP1: BioMAP Diversity Plus: BE3C Assay for Matrix Metallopeptidase 1 (MMP1) Biomarker Activity (AID 2283024); settings: primary human bronchial epithelial cells; actives raise or lower the signal
Method in brief: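 MMP1 signal, measured by ELISA after a 24 h chemical exposure of human primary bronchial epithelial cells, is analysed with bidirectional fitting using DMSO as negative control.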

[15] = BSK_3C_Vis: BioMAP Diversity Plus: 3C Assay for Morphology Visualization (AID 2283025); settings: primary human endothelial cells (HUVEC);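 further: fitted both ways so gain or loss versus DMSO counts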
Method in brief: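 Morphology read by light microscopy serves as a background control for the multiplexed 3C assay in human umbilical vein endothelial cells, taken 24 h after dosing, with DMSO as the negative control and bidirectional curve fitting.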

[16] = target: Retinoic acid receptor RXR-alpha (Homo sapiens) (UniProt P19793); assay: ATG_RXRa_TRANS: Attagene TRANS-FACTORIAL HepG2 Assay for human Retinoid X Receptor alpha (RXRa) (AID 2283012; active means hit-call score of the fitted dose curve at least 0.9, where 1 is the maximum)
Chain of Retinoic acid receptor RXR-alpha (Homo sapiens) (P19793 whole entry, looked up, the tested form may be a part): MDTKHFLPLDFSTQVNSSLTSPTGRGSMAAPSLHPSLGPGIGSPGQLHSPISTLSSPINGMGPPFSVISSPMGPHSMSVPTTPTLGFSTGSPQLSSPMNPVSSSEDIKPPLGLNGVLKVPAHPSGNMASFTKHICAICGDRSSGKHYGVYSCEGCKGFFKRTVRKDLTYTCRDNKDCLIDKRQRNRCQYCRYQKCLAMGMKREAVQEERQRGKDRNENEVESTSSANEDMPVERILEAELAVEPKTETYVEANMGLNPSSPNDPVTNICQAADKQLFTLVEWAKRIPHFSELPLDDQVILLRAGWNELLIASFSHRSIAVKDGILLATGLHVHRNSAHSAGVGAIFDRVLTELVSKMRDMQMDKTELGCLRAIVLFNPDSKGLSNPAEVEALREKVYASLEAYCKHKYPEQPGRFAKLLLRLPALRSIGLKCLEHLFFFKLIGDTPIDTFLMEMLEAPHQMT
Method in brief: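 Measures exogenous chimeric NR-GAL4 activity in transfected HepG2 liver cells after 24 h of dosing. Induced reporter mRNA was detected by RT-PCR with capillary electrophoresis, and gain of signal was analysed against DMSO.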

[17] = target: human Thyroid Receptor alpha (THRa1), THRA (gene 7067) (UniProt P10827); assay: ATG_THRa1_TRANS: Attagene TRANS-FACTORIAL HepG2 Assay for human Thyroid Receptor alpha (THRa1) (AID 2283014; active means hit-call score of the fitted dose curve at least 0.9, where 1 is the maximum)
Chain of human Thyroid Receptor alpha (THRa1), THRA (gene 7067) (P10827 whole entry, looked up, the tested form may be a part): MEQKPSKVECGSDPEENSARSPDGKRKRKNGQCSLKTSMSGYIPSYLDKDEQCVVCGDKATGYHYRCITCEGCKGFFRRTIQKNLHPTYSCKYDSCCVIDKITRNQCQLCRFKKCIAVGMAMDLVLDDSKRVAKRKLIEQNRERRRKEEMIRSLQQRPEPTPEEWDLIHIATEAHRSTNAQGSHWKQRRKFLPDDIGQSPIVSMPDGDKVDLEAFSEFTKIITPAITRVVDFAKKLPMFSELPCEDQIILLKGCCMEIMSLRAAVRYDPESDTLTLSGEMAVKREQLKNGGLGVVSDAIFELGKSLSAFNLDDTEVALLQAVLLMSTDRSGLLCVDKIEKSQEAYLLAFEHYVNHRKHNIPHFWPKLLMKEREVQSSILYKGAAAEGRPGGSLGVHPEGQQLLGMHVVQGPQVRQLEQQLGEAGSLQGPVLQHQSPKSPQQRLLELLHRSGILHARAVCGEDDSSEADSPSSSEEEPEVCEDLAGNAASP
Method in brief: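 HepG2 cells transiently transfected with chimeric NR-Gal4 and GAL4-UAS reporter units, dosed 24 h. Reporter mRNA quantified by RT-PCR, fluorescent labeling, HpaI digestion and capillary electrophoresis; gain-of-signal fit versus DMSO.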

[18] = target: human Retinoic Acid Receptor gamma (RARg), RARG (gene 5916) (UniProt P13631); assay: ATG_RARg_TRANS: Attagene TRANS-FACTORIAL HepG2 Assay for human Retinoic Acid Receptor gamma (RARg) (AID 2283009; active means hit-call score of the fitted dose curve at least 0.9, where 1 is the maximum)
Chain of human Retinoic Acid Receptor gamma (RARg), RARG (gene 5916) (P13631 whole entry, looked up, the tested form may be a part): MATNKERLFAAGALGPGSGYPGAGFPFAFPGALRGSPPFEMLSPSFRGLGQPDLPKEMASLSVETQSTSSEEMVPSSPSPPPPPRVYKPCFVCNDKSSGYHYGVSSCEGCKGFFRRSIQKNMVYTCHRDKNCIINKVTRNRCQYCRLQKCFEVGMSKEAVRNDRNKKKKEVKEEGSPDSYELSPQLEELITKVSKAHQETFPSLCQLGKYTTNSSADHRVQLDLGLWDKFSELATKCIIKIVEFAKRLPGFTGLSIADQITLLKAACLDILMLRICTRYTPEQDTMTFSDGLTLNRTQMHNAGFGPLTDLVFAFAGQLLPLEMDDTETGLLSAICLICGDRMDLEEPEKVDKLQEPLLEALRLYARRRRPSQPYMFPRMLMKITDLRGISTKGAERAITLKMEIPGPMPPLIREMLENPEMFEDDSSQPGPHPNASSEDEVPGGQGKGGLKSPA
Method in brief: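 TRANS format measured activity of exogenous NR-GAL4 fusion (RARg) in transfected HepG2 liver cells after 24 h dosing. Induced reporter RNA was detected by RT-PCR/capillary electrophoresis fluorescence, analysed in the positive direction against DMSO.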

[19] = target: Peroxisome proliferator-activated receptor gamma (Homo sapiens) (UniProt P37231); assay: ATG_PPARg_TRANS: Attagene TRANS-FACTORIAL HepG2 Assay for human Peroxisome Proliferator-activated Receptor-gamma (PPARg) (AID 2283007; active means hit-call score of the fitted dose curve at least 0.9, where 1 is the maximum)
Chain of Peroxisome proliferator-activated receptor gamma (Homo sapiens) (P37231 whole entry, looked up, the tested form may be a part): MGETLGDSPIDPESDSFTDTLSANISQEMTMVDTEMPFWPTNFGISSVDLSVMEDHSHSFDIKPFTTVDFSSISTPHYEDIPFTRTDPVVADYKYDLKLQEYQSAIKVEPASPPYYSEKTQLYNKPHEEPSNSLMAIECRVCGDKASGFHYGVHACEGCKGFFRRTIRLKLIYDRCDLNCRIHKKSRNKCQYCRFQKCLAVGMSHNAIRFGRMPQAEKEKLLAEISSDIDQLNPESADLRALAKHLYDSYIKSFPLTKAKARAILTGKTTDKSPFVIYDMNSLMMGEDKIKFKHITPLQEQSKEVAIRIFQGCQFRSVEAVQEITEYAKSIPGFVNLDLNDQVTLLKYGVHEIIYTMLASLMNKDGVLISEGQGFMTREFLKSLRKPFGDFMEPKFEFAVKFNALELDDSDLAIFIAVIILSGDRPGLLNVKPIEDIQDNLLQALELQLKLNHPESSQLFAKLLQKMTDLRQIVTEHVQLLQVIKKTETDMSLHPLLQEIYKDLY
Method in brief: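 After 24 h of chemical exposure, transfected HepG2 cells carrying PPARγ-Gal4 chimera reporter constructs are lysed for RNA. Reporter transcripts are measured by RT-PCR and capillary electrophoresis with fluorescent labelling, and gain of signal is fitted versus DMSO.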

Measured: AC50

Chain of E-selectin (Homo sapiens) (P16581 whole entry, looked up): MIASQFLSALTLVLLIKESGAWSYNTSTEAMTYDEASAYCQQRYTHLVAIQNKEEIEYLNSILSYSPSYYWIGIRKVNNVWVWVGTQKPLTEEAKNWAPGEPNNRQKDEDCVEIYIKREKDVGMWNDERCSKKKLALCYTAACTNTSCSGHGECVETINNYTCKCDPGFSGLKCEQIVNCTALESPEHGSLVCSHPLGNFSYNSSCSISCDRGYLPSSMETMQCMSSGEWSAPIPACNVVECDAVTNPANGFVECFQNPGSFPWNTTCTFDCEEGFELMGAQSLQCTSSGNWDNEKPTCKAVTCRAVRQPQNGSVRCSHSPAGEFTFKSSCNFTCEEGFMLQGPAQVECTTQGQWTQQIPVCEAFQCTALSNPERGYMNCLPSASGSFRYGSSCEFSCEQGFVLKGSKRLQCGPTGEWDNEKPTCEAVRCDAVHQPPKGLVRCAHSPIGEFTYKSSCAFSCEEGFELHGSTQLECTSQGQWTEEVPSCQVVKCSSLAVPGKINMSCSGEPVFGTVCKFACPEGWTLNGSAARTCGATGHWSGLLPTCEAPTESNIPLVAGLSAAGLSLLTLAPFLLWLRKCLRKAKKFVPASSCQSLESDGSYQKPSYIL

CC(C)N(Cc1ccccc1)C(=O)C(C)(C)C
active: [2] 0.556 µM
not listed: [16] | [17] | [18] | [19]
inactive: all other assays above

Cc1ccc([N+](=O)[O-])cc1
not listed: [2] | [3] | [18] | [19]
inactive: all other assays above

Cc1ccc(N)c(N)c1
active: [1] 2.11 µM | [5] 6.22 µM | [9] 7.53 µM | [10] 3.17 µM
inactive: [18] | [16] | [7] | [8] | [11] | [13] | [15]

COC(=O)c1ccccc1N
not listed: [2] | [14] | [16] | [18] | [19]
inactive: all other assays above

[O-][Cl+]O
not listed: [2] | [3] | [12] | [16] | [18] | [19]
inactive: all other assays above

CCCSC(=O)N(CCC)CCC
active: [3] 132 µM | [4] 34.1 µM
not listed: [2] | [14] | [16] | [18] | [19]
inactive: all other assays above

CCC(C)c1ccc(O)cc1 (stereo not drawn)
active: [4] 100 µM
inactive: [1] | [5] | [6] | [7] | [8] | [9] | [10] | [11] | [13] | [15]

Clc1ccccc1Cl
not listed: [2] | [3] | [4] | [6] | [16] | [17] | [18]
inactive: all other assays above

CN(C)[C@@H]1C(=O)C(C(N)=O)=C(O)[C@@]2(O)C(=O)C3=C(O)c4c(O)cccc4[C@@](C)(O)[C@H]3C[C@@H]12
not listed: [2] | [3] | [4] | [6] | [12] | [16] | [18]
inactive: all other assays above

CC(C)(C)OOC(=O)c1ccccc1
not listed: [2] | [3] | [4] | [6] | [14] | [17] | [18] | [19]
inactive: all other assays above
